PubChem BioAssay (NCATS)
Records with an inconclusive call do not appear. A call without a number means that no potency is given here. Active and inactive are the calls of the source. Calls come from the whole dose curve; as a rule, active = well fitted curve in the direction sought with a large enough effect; inconclusive = small, poorly fitted or top-dose-only effect, or another doubt; inactive = no such curve, though single readings can be large; an effect the other way counts as inactive or inconclusive.

Experiments:
[1] = target: Aldehyde dehydrogenase, mitochondrial (Homo sapiens) (UniProt P05091); assay: qHTS for Inhibitors of the Aldehyde Dehydrogenase Family (ALDH2) Primary screen (AID 2061308); note: nearly all actives have a fitted effect of over 55% in size
[2] = target: Retinaldehyde dehydrogenase 3 (Homo sapiens) (UniProt P47895); assay: qHTS for Inhibitors of the Aldehyde Dehydrogenase Family (ALDH1A3) Primary screen (AID 2061315)

Nc1ncc(S(=O)(=O)N2CCOCC2)s1
Potency [1]: inactive | Potency [2]: inactive

Cn1cccc1CN=C1NC2=C(C(=O)CCC2)C(c2[nH]ncc2Cl)N1 (stereo unspecified)
Potency [1]: inactive | Potency [2]: inactive

CCOC(=O)c1ccoc1-c1ccc2ncnc(N(C)Cc3sccc3C)c2c1
Potency [1]: inactive | Potency [2]: inactive

Cc1cccc(-c2ccc3ncnc(NCc4cccc(F)c4)c3c2)c1
Potency [1]: inactive | Potency [2]: inactive

COc1ccc2c(c1)Oc1nc(-c3ccc(C)s3)nc(SCC(=O)Nc3cccc(C(=O)O)c3)c1C2
Potency [1]: inactive | Potency [2]: inactive

Cc1ccc(C)c(SC2=CS(=O)(=O)c3ccccc32)c1
Potency [1]: inactive | Potency [2]: inactive

CCN(CC)c1ccc(NC(=O)CN(C)Cc2c(O)ccc3ccccc23)cc1
Potency [1]: inactive | Potency [2]: inactive

Cc1ccc(C(=O)Nc2nnc(-c3ccco3)o2)cc1
Potency [1]: inactive | Potency [2]: inactive

Cc1ccc(CSc2nnc(-c3cccc4ccccc34)o2)cc1
Potency [1]: inactive | Potency [2]: inactive

O=S(=O)(c1ccc2c(c1)OCCO2)N1CCN(S(=O)(=O)c2cc(F)c(F)cc2F)CC1
Potency [1]: inactive | Potency [2]: inactive

CCN(CC)CCCCn1c(-c2ccccc2)nc2c(Nc3ccccc3)nc(C)nc21
Potency [1]: inactive | Potency [2]: inactive

CCCC1CCC(C(=O)Nc2ccc(S(=O)(=O)Nc3nccs3)cc2)CC1 (stereo unspecified)
Potency [1]: inactive | Potency [2]: inactive

O=C(O)c1ccc(-c2noc(-c3cccc(Cl)c3)n2)cc1
Potency [1]: inactive | Potency [2]: inactive

Cc1nc(Nc2nc3ccccc3o2)nc2c1CCCC2
Potency [1]: inactive | Potency [2]: inactive

N#Cc1ccc(-c2nc(NCc3ccc(-c4ccnc(C(F)(F)F)c4)cc3)c3ccccc3n2)cc1
Potency [1]: inactive | Potency [2]: inactive

FC(F)(F)c1cccc(-c2nc(NCc3ccc(-c4ccnc(C(F)(F)F)c4)cc3)c3ccccc3n2)c1
Potency [1]: inactive | Potency [2]: inactive

Fc1ccc(Nc2cc(-c3ccccc3)nc(-c3ccncc3)n2)cc1F
Potency [1]: inactive | Potency [2]: inactive

CC(=O)Nc1sc2c(c1C#N)CCN(C(C)C)C2
Potency [1]: inactive | Potency [2]: inactive

CCCn1c(C)nc2c(NCCCN(C)C)nc(C)nc21
Potency [1]: inactive | Potency [2]: inactive

C[C@@H]1O[C@@H](O[C@H]2[C@H](O[C@H]3CC[C@@]4(C)C(CC[C@]5(C)C4C=C[C@]46OC[C@@]7(CCC(C)(C)C[C@H]74)[C@@H](O)C[C@]65C)[C@]3(C)CO)O[C@H](CO)[C@@H](O)[C@@H]2O[C@@H]2O[C@H](CO)[C@@H](O[C@@H]3O[C@@H](C)[C@H](O)[C@@H](O)[C@H]3O)[C@H](O)[C@H]2O)[C@H](O)[C@H](O)[C@H]1O (stereo partly specified)
Potency [1]: inactive | Potency [2]: inactive

O=C(Cc1ccccc1)Nc1sc2c(c1C(=O)Nc1cccc(Cl)c1)CCCC2
Potency [1]: inactive | Potency [2]: inactive

C=CCNc1oc(-c2ccc(Cl)cc2)nc1C#N
Potency [1]: inactive | Potency [2]: inactive

O=C(Nc1ccc(F)c(C(F)(F)F)c1)Nc1nc(-c2ccncc2)cs1
Potency [1]: inactive | Potency [2]: inactive

FC(F)(F)c1cccc(Nc2ccc(CNc3nc(-c4ccccc4C(F)(F)F)nc4ccccc34)cc2)c1
Potency [1]: inactive | Potency [2]: inactive

CCCN1CCN(c2cccc(Nc3nn4c(=O)c5ccccc5nc4s3)c2)CC1
Potency [1]: inactive | Potency [2]: inactive

Cc1ccc(S(=O)(=O)N(C)c2cccc3cccnc23)cc1
Potency [1]: inactive | Potency [2]: inactive

Cc1ccc(S(=O)(=O)Nc2cnccc2C(=O)Nc2nc(-c3ccc(C)c(C)c3)cs2)cc1
Potency [1]: inactive | Potency [2]: inactive

Cc1cnc(N2CCC(C(N)=O)CC2)nc1-c1cccc(N(C)C)c1
Potency [1]: inactive | Potency [2]: inactive

O=C(CN1C(=O)N/C(=C\c2cccn2-c2cccc(C(=O)O)c2)C1=O)Nc1cccc(F)c1
Potency [1]: inactive | Potency [2]: inactive

CCOc1ccc(C(C)CNC(=O)c2cc3sccc3n2Cc2ccccc2)cc1OCC (stereo unspecified)
Potency [1]: inactive | Potency [2]: inactive

CC(O)C(O)/C=C/C=C/C(=O)O[C@@H]1C=C(C(=O)O)[C@](O)(CO)[C@@]2(C)CCCC(C)(C)[C@H]12 (stereo partly specified)
Potency [1]: inactive | Potency [2]: inactive

CCOc1cc(CCNC(=O)c2cc3sccc3n2Cc2ccccc2)cc(F)c1OCC
Potency [1]: inactive | Potency [2]: inactive

CC(C)(C)OC(=O)Cc1nnc(CNC(=O)c2ccccc2)s1
Potency [1]: inactive | Potency [2]: inactive

Cc1ccnc(NC(=S)NC2CN(c3cccc(C(F)(F)F)c3)C2)c1
Potency [1]: inactive | Potency [2]: inactive

CC1(C)CC[C@]2(C(=O)O[C@@H]3O[C@H](CO[C@@H]4O[C@H](CO[C@@H]5O[C@H](CO)[C@H](O)[C@H](O)[C@H]5O)[C@@H](O)[C@H](O)[C@H]4O)[C@@H](O)[C@H](O[C@@H]4O[C@H](CO)[C@@H](O)[C@H](O)[C@H]4O)[C@H]3O)[C@H](O)C[C@]3(C)C(=CCC4[C@@]5(C)CC[C@H](O[C@@H]6OC[C@@H](O)[C@H](O)[C@H]6O)[C@@](C)(C(=O)O)C5CC[C@]43C)[C@@H]2C1 (stereo partly specified)
activity change, negative = inhibition [1]: 13.7% [at 11.2 µM] (inactive) | activity change, negative = inhibition [2]: 11.1% [at 11.2 µM] (inactive)

C=C1C(=O)OC2C1CCC1(C)C(O)CC=C(C)C21 (stereo unspecified)
Potency [1]: inactive | Potency [2]: inactive

CC(=O)/C=C/[C@H]1[C@](C)(O)[C@@H](O)[C@H](O)C2C(C)(C)CCC[C@@]21C (stereo partly specified)
Potency [1]: inactive | Potency [2]: inactive

COc1cccc(CNc2ccc(S(=O)(=O)Nc3cccnc3)cc2)c1O
Potency [1]: inactive | Potency [2]: inactive

O=C(CNC(=O)c1ccc2n[nH]nc2c1)OC(C(=O)Nc1cc(C(F)(F)F)ccc1Cl)c1ccccc1 (stereo unspecified)
Potency [1]: inactive | Potency [2]: inactive

O=S(=O)(c1ccc2c(c1)OCCO2)N1CCN(S(=O)(=O)c2ccc(Cl)cc2F)CC1
Potency [1]: inactive | Potency [2]: inactive

O=C1CCCC2=C1C(c1cccc(F)c1)N=C(Nc1nc3ccccc3o1)N2 (stereo unspecified)
Potency [1]: inactive | Potency [2]: inactive

O=C(NNC(=O)c1cc2ccccc2[nH]1)OCc1ccccc1
Potency [1]: inactive | Potency [2]: inactive

O=C(OCC#CCSc1nnc(-c2cccc3ccccc23)o1)c1ccc(OC(F)F)cc1
Potency [1]: inactive | Potency [2]: inactive

Oc1ccc(CNc2cccc(C(F)(F)F)c2)c2cccnc12
Potency [1]: inactive | Potency [2]: inactive

CC(=O)N[C@H](C(=O)N[C@@H](C)C(=O)N[C@H](C#N)CC(=O)O)C(C)C
Potency [1]: inactive | Potency [2]: inactive

Cc1ccc(-c2nc(NCC(=O)Nc3cccc(C(=O)O)c3)c3ccccc3n2)cc1
Potency [1]: inactive | Potency [2]: inactive

CC(=O)c1ccccc1-c1ncc(C)c(NCc2ccc(-c3cccnc3)cc2)n1
Potency [1]: inactive | Potency [2]: inactive

CC(=O)NS(=O)(=O)c1ccc(NC(=O)c2cc(-c3ccc(C)c(C)c3)nc3ccccc23)cc1
Potency [1]: inactive | Potency [2]: inactive

Cc1cc(C)nc(NC(=S)N2CCN(c3ncccn3)CC2)c1
Potency [1]: inactive | Potency [2]: inactive

O=C(Nc1cc(C(F)(F)F)ccc1Cl)[C@H](O)CCc1ccccc1
Potency [1]: inactive | Potency [2]: inactive

N#Cc1nonc1-c1ccccc1
Potency [1]: inactive | Potency [2]: inactive

C=CCc1cc(F)c(S(=O)(=O)N2CCN(S(=O)(=O)c3ccc4c(c3)OCCO4)CC2)cc1F
Potency [1]: inactive | Potency [2]: inactive

Cc1ccc(NS(=O)(=O)c2cc3c(cc2-c2cn[nH]c2)NC(=O)CO3)cc1C
Potency [1]: inactive | Potency [2]: inactive

COc1cc(-c2ccc3ncnc(NCCc4cnc[nH]4)c3c2)cc(OC)c1OC
Potency [1]: inactive | Potency [2]: inactive

CCN(CC)C(=O)COC(=O)c1ccc(S(C)(=O)=O)c([N+](=O)[O-])c1
Potency [1]: inactive | Potency [2]: inactive

C[C@@H]1CN(S(=O)(=O)c2c(F)cccc2F)CCN1S(=O)(=O)c1ccc2c(c1)OCCO2
Potency [1]: inactive | Potency [2]: inactive

CC(=O)O[C@@H]1C[C@]2(C)[C@@]3(CCC4[C@@]5(C)CC[C@H](O[C@@H]6O[C@H](C(=O)O)[C@@H](O)[C@H](O[C@@H]7O[C@H](CO)[C@H](O)[C@H](O)[C@H]7O[C@@H]7O[C@@H](C)[C@H](O)[C@@H](O)[C@H]7O[C@@H]7OC[C@](O)(CO)[C@H]7O)[C@H]6O[C@@H]6O[C@H](CO)[C@H](O)[C@H](O)[C@H]6O)C(C)(C)C5CC[C@]42C)O[C@@H](O)[C@]12C3CC(C)(C)[C@@H](OC(=O)/C=C/c1ccc(O)c(O)c1)[C@@H]2OC(=O)/C=C/c1ccccc1 (stereo partly specified)
activity change, negative = inhibition [1]: 3.11% [at 11.2 µM] (inactive) | activity change, negative = inhibition [2]: 17.4% [at 11.2 µM] (inactive)

O=C(Cn1nc(-c2cccnc2)ccc1=O)NCCc1ccccc1
Potency [1]: inactive | Potency [2]: inactive

C(=C/c1cccs1)/c1ccncc1
Potency [1]: inactive | Potency [2]: inactive

NC(=O)C1CCN(c2nc(-c3ccc(Br)cc3)cs2)CC1
Potency [1]: inactive | Potency [2]: inactive

Cc1cc(NS(=O)(=O)c2ccc(NC(=O)C(C)(C)c3ccc(Cl)c(Cl)c3)cc2)no1
Potency [1]: inactive | Potency [2]: inactive

O=C1CCCC2=C1C(c1ncccc1Br)N=C(Nc1nc3ccccc3o1)N2 (stereo unspecified)
Potency [1]: inactive | Potency [2]: inactive

O=[S+]([O-])(Nc1ccc(N2CCNCC2)cc1)c1ccc(NCc2ccc(Br)cc2O)cc1
Potency [1]: inactive | Potency [2]: inactive

Cc1ccc(S(=O)(=O)Nc2ccc(C(=O)Nc3nc(-c4ccccc4)cs3)c(Cl)c2)cc1
Potency [1]: inactive | Potency [2]: inactive

O=C(Nc1ccc(-c2ccncc2)nc1)c1cccs1
Potency [1]: inactive | Potency [2]: inactive

CNc1oc(-c2cccc(Cl)c2)nc1C#N
Potency [1]: inactive | Potency [2]: inactive

CCOc1ccccc1CNc1ncnc2ccc(-c3c(C)noc3C)cc12
Potency [1]: inactive | Potency [2]: inactive

C[C@@H]1CC[C@]2(C(=O)O)CC[C@]3(C(=O)O)C(=CCC4[C@@]5(C)CC[C@H](O[C@@H]6O[C@@H](C)[C@H](O[C@@H]7O[C@H](CO)[C@@H](O)[C@H](O)[C@H]7O)[C@@H](O)[C@H]6O)C(C)(C)C5CC[C@]43C)C2[C@H]1C (stereo partly specified)
Potency [1]: inactive | Potency [2]: inactive

COc1ccc(NC(=O)c2cnn3c(-c4ccccc4)cc(C)nc23)cc1
Potency [1]: inactive | Potency [2]: inactive

COc1ccc(OC)c(-c2nnc3n2N=C(c2c(OC)cccc2OC)CS3)c1
Potency [1]: inactive | Potency [2]: inactive

CCOC(=O)c1ccoc1-c1ccc2ncnc(NCCc3cnc[nH]3)c2c1
Potency [1]: inactive | Potency [2]: inactive

CCOc1ccc(COc2ccc(-c3nc4ccccc4[nH]3)cc2)cc1
Potency [1]: inactive | Potency [2]: inactive

O=c1c2ccccc2nc2sc(Nc3cccc4ccccc34)nn12
Potency [1]: inactive | Potency [2]: inactive
